# Measured values taken from the supplement of paper PMC6411743.
# ± gives the standard deviation of the averaged measurements. Targets with the largest changes are over-represented here; the source holds about 6,200 in all.
# Compound: Nc1ncnc2c1ncn2[C@@H]1O[C@H](COP(=O)(O)OP(=O)(O)NP(=O)(O)O)[C@@H](O)[C@H]1O [adenylyl imidodiphosphate]
# Assay: NP40-soluble protein abundance relative to vehicle (solubility fold change) (ratio); higher = more soluble protein in presence of AMP-PNP
# How it was run: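 Values are fold changes against the detergent-processed vehicle, based on vsn-normalised intensities. Jurkat crude lysate was treated at eight concentrations from 0.1 to 10 mM (10 min at room temperature, then 3 min at 37 °C), solubilised with 0.8% NP40 and benzonase, ultracentrifuged and analysed by TMT-labelled LC-MS/MS over three independent experiments.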
# Chain of UniProt Q9Y618 (Q9Y618 whole entry, one chain of several): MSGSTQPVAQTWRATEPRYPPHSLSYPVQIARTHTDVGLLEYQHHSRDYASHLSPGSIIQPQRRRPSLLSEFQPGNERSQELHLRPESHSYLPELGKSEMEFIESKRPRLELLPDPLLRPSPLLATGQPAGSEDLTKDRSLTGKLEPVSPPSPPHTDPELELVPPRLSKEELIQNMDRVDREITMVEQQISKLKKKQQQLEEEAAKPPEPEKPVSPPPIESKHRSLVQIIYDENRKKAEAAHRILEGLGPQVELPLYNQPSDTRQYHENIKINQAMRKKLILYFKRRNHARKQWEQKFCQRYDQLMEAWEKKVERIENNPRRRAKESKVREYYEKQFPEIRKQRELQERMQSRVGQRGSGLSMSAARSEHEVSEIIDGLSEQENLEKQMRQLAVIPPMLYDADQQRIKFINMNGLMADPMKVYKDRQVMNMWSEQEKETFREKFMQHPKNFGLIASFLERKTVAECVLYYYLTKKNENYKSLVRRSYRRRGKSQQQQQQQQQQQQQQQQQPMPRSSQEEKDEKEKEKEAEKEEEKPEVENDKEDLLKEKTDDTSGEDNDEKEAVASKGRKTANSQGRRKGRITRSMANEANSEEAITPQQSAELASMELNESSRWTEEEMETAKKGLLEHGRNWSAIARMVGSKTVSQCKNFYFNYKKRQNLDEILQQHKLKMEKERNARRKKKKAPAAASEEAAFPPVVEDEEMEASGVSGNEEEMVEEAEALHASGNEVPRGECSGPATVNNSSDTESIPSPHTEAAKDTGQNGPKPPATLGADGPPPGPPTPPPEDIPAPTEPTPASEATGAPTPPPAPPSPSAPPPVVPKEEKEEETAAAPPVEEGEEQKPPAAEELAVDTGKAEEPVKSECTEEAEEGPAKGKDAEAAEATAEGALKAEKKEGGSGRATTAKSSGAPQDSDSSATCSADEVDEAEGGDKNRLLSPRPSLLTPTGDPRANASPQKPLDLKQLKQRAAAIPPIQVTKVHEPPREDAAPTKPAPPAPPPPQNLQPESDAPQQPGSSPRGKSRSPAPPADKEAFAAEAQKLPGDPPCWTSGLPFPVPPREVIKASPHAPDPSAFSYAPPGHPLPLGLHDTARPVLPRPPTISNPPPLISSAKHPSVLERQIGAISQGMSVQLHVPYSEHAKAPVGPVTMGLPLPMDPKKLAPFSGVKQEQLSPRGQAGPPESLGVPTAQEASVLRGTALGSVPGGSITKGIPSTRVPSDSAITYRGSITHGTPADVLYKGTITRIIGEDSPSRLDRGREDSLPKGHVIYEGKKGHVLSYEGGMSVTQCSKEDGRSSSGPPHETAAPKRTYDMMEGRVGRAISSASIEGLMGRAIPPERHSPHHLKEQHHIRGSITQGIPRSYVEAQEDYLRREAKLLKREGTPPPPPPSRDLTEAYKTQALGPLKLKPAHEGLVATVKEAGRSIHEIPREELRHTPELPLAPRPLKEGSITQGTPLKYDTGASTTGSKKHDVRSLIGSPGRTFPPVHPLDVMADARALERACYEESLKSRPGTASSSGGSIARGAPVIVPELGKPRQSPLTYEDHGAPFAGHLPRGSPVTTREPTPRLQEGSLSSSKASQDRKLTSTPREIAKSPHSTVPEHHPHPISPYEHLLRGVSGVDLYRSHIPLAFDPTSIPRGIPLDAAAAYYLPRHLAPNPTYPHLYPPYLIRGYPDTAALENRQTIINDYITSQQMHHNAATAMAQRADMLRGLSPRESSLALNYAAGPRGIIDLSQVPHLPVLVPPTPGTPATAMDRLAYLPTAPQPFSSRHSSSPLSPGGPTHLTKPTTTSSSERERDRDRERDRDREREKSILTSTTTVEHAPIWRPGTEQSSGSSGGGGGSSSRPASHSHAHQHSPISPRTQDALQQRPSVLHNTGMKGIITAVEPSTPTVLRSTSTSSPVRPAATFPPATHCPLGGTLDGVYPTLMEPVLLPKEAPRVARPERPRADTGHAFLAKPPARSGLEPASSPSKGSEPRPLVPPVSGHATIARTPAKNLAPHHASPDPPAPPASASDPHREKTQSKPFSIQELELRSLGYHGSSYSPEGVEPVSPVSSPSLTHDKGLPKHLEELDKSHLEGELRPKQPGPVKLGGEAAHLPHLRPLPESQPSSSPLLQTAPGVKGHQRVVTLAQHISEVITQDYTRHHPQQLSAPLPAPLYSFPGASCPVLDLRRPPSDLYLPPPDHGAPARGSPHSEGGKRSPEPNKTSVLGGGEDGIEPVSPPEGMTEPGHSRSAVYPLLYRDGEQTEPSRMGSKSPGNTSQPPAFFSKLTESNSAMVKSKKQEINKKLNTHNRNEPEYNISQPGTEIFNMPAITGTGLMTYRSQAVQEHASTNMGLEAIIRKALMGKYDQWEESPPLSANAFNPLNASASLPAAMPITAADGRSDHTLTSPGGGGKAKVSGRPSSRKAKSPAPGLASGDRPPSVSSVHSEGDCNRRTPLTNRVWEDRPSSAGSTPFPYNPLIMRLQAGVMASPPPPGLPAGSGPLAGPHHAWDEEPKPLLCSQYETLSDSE
# Chain of UniProt A3KMH1 (A3KMH1 whole entry): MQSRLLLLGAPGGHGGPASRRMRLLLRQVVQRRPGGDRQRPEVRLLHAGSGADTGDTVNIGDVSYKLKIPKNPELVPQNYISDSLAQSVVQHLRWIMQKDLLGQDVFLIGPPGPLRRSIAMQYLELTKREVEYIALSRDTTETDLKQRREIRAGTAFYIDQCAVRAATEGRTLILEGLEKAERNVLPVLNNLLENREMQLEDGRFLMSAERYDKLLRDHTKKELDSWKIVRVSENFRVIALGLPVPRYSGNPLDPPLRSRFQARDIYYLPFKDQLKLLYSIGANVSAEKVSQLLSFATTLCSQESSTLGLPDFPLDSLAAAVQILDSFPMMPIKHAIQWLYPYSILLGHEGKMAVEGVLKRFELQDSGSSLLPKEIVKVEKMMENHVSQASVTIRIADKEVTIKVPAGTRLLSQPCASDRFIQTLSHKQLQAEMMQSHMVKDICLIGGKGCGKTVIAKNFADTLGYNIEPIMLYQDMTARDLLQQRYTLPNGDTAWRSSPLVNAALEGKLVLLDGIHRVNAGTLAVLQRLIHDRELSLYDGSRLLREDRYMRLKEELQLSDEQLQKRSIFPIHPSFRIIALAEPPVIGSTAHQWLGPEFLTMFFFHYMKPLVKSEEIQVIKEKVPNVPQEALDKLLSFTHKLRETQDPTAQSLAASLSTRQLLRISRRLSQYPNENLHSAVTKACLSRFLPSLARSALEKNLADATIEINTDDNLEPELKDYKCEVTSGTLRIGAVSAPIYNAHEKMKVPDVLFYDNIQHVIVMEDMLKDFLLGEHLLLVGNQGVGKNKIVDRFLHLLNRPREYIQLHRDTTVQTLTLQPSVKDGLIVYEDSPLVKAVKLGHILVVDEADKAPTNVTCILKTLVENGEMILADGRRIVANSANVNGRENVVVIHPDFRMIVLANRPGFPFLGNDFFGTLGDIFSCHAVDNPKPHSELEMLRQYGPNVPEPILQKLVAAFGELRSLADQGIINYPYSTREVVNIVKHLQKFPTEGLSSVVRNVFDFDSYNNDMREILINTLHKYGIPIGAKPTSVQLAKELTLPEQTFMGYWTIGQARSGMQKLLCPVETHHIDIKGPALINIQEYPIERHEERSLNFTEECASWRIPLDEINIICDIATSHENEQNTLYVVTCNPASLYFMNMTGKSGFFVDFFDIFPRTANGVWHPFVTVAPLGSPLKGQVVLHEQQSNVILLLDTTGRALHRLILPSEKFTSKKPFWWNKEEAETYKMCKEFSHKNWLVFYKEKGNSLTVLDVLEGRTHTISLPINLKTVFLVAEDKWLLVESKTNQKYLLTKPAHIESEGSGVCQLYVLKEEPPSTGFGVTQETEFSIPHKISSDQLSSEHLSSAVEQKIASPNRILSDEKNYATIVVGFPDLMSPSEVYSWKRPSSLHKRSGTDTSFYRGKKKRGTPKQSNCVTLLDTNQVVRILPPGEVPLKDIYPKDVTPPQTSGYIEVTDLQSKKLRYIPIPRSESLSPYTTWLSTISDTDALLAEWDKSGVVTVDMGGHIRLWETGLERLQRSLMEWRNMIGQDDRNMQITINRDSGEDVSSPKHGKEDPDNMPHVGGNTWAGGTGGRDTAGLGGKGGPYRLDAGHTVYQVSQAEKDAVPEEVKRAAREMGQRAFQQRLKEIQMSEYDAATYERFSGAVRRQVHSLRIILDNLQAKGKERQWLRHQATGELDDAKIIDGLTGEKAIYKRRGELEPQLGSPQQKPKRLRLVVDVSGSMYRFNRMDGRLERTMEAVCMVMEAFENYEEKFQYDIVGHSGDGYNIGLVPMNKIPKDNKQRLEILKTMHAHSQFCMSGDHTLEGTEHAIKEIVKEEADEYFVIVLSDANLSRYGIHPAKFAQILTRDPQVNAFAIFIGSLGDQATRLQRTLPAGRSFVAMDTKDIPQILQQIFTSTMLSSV
# Chain of UniProt Q96K37 (Q96K37 whole entry, one chain of several): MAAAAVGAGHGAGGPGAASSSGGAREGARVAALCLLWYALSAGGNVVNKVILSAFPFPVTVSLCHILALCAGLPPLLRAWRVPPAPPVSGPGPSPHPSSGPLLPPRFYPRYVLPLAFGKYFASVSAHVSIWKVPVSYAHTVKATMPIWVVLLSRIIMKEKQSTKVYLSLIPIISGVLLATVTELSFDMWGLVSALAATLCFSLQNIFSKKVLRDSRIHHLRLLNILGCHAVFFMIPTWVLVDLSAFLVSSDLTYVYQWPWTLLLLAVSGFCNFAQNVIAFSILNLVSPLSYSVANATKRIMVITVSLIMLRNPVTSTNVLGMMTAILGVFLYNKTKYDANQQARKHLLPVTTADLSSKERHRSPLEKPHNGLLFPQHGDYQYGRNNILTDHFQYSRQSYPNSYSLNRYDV
# Chain of UniProt Q9HCU9 (Q9HCU9 whole entry, one chain of several): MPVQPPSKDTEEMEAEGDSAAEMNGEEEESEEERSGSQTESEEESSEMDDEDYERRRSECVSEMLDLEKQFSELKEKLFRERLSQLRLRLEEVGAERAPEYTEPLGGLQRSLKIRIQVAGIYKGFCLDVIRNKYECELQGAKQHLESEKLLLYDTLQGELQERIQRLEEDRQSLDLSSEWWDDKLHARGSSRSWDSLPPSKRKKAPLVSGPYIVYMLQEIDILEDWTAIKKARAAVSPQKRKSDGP
Target,NP40-soluble protein abundance (concentration: 1mM),NP40-soluble protein abundance (concentration: 2mM),NP40-soluble protein abundance (concentration: 4mM),NP40-soluble protein abundance (concentration: 6mM),NP40-soluble protein abundance (concentration: 8mM),NP40-soluble protein abundance (concentration: 10mM)
H0YKD8|P46779 (UniProt P46779),1.05 ± 0.14,1.02 ± 0.09,1.01 ± 0.13,0.993 ± 0.071,0.919 ± 0.098,1.05 ± 0.16
H3BRF9|Q96K21|Q96K21-3 (UniProt Q96K21),0.998 ± 0.015,1.03 ± 0.05,1.02 ± 0.049,0.979 ± 0.02,0.959 ± 0.028,0.997 ± 0.044
DKC1 (UniProt O60832),1.049 ± 0.0097,1.1 ± 0.057,1.13 ± 0.028,1.21 ± 0.051,1.29 ± 0.046,1.36 ± 0.083
D6RCD0|Q8NBQ5 (UniProt Q8NBQ5),0.995 ± 0.031,0.9738 ± 0.0077,1.01 ± 0.047,1.06 ± 0.079,1.04 ± 0.056,1.04 ± 0.064
B0QXZ5|O96015 (UniProt O96015),1 ± 0.02,1.01 ± 0.047,0.983 ± 0.018,0.998 ± 0.021,0.996 ± 0.019,0.9826 ± 0.0082
B8ZZS2|Q13506|Q13506-2 (UniProt Q13506),0.9966 ± 0.0056,1.02 ± 0.019,0.9788 ± 0.0084,1.024 ± 0.0073,1.01 ± 0.029,1.008 ± 0.0093
UniProt A3KMH1|A3KMH1-3,0.93 ± 0.024,0.858 ± 0.098,0.933 ± 0.025,0.874 ± 0.035,0.879 ± 0.017,0.8557 ± 0.0057
C9J0Q5|C9JE98|C9JFD3|Q9Y618|Q9Y618-3|Q9Y618-4|Q9Y618-5 (UniProt Q9Y618),1.03 ± 0.0079,1.05 ± 0.04,1.03 ± 0.035,0.969 ± 0.057,0.951 ± 0.02,1.01 ± 0.052
F8VXC8|Q8TAQ2|Q8TAQ2-2|Q8TAQ2-3 (UniProt Q8TAQ2),1.03 ± 0.034,1.07 ± 0.04,1.04 ± 0.047,1.04 ± 0.1,1.04 ± 0.064,1.09 ± 0.1
D6RAJ6|Q9UKT5|Q9UKT5-2 (UniProt Q9UKT5),1.01 ± 0.035,0.996 ± 0.032,0.986 ± 0.024,0.975 ± 0.026,0.983 ± 0.035,0.981 ± 0.045
E9PJF5|G5E9I4|H0YCF7|Q9HCU9 (UniProt Q9HCU9),1.03 ± 0.018,1.05 ± 0.04,1.01 ± 0.012,1 ± 0.016,0.989 ± 0.041,1.02 ± 0.051
A0A0A0MTL5|Q13309|Q13309-2 (UniProt Q13309),0.986 ± 0.041,0.965 ± 0.037,0.976 ± 0.029,0.932 ± 0.053,0.923 ± 0.036,0.91 ± 0.014
K7EIU8|Q13485 (UniProt Q13485),0.986 ± 0.065,0.936 ± 0.062,0.99 ± 0.091,1.04 ± 0.084,1.08 ± 0.08,1.03 ± 0.093
H3BPB8|P34949 (UniProt P34949),1.029 ± 0.0072,1.01 ± 0.039,1.02 ± 0.027,0.976 ± 0.029,1.01 ± 0.042,0.988 ± 0.048
FAM20B (UniProt O75063),0.973 ± 0.02,0.993 ± 0.022,0.978 ± 0.024,0.99 ± 0.024,0.963 ± 0.016,1 ± 0.042
G3V5N8|Q9HBF4|Q9HBF4-3 (UniProt Q9HBF4),0.991 ± 0.012,0.986 ± 0.035,0.987 ± 0.054,0.96 ± 0.021,0.968 ± 0.0098,0.938 ± 0.047
H7C1I0|Q96K37|Q96K37-2 (UniProt Q96K37),1.02 ± 0.041,1.03 ± 0.017,1.02 ± 0.022,1.02 ± 0.039,1.05 ± 0.054,1.07 ± 0.056
H0YIV9|O43716 (UniProt O43716+H0YIV9),0.973 ± 0.038,1.02 ± 0.038,1.01 ± 0.03,0.988 ± 0.012,0.977 ± 0.015,0.962 ± 0.013
H0YLF3|P61769 (UniProt P61769),0.99 ± 0.055,0.977 ± 0.084,0.923 ± 0.1,0.879 ± 0.15,0.971 ± 0.035,0.917 ± 0.076
H7BYF2|Q5JRG1|Q9BVL2|Q9BVL2-2|Q9BVL2-3 (UniProt Q9BVL2),1.031 ± 0.0089,1.1 ± 0.095,1.04 ± 0.053,1.03 ± 0.033,1.04 ± 0.026,1.11 ± 0.06
E9PLV1|Q9NQV6|Q9NQV6-1|Q9NQV6-2|Q9NQV6-4|Q9NQV6-5|Q9NQV6-6|Q9NQV6-7|E9PRS0 (UniProt Q9NQV6),1 ± 0.012,0.963 ± 0.055,0.9952 ± 0.0059,0.989 ± 0.021,1 ± 0.034,0.98 ± 0.023
F8WF69|P09496-2 (UniProt P09496),0.9494 ± 0.001,0.919 ± 0.057,0.873 ± 0.05,0.833 ± 0.033,0.806 ± 0.014,0.813 ± 0.018
B5MCX3|Q15019|Q15019-2 (UniProt Q15019),1.027 ± 0.0023,0.997 ± 0.032,1.003 ± 0.0091,0.984 ± 0.026,0.98 ± 0.017,0.952 ± 0.037
E9PBG7|E9PF82|Q13557|Q13557-10|Q13557-11|Q13557-12|Q13557-3|Q13557-4|Q13557-5|Q13557-6|Q13557-8|Q13557-9 (UniProt Q13557),0.94 ± 0.026,0.989 ± 0.049,0.903 ± 0.017,0.89 ± 0.054,0.878 ± 0.022,0.88 ± 0.027
F8W922|Q9H7P6|Q9H7P6-2 (UniProt Q9H7P6),1.01 ± 0.013,0.98 ± 0.022,0.989 ± 0.02,1.02 ± 0.032,1.02 ± 0.016,1.02 ± 0.013
J3KS94|J3QQK6|P02686|P02686-2 (UniProt P02686),0.968 ± 0.054,0.993 ± 0.035,0.96 ± 0.03,0.928 ± 0.033,0.896 ± 0.013,0.903 ± 0.029
K7EMM8|Q49A26|Q49A26-2|Q49A26-3|Q49A26-4 (UniProt Q49A26),1.07 ± 0.062,1.14 ± 0.1,1.16 ± 0.14,1.25 ± 0.17,1.31 ± 0.2,1.47 ± 0.3
ARPC2 (UniProt O15144),0.974 ± 0.033,0.896 ± 0.11,0.937 ± 0.023,0.976 ± 0.031,0.994 ± 0.046,0.957 ± 0.048
H7C5G1|Q2TAA2 (UniProt Q2TAA2),0.995 ± 0.037,0.975 ± 0.015,0.98 ± 0.028,0.972 ± 0.016,0.965 ± 0.022,0.981 ± 0.028
C9JJV1|Q9Y5U2|Q9Y5U2-2|A6NCC9|C9JHT9|E9PME3 (UniProt Q9Y5U2),1.01 ± 0.013,1.04 ± 0.076,1.01 ± 0.01,0.968 ± 0.047,0.951 ± 0.048,0.968 ± 0.068
